Screening results from PubChem.
S2 tox: Viability Counterscreen for Primary qHTS for Inhibitors of ATXN expression; actives 0.49% (n = 400,000); S2 cells (HEK-293 line with an ATXN2-luciferase reporter) viability, CellTiter-Fluor protease fluorescence, 24 h; Potency, µM (series often up to 56.7 µM), most hits filed as cytotoxic; also: nearly all actives have a fitted effect of over 40% in size
GLP1R ag: qHTS of GLP-1 Receptor Agonists | Glucagon-like peptide 1 receptor (Homo sapiens), P43220 | HEK293 GLP-1R CRE-luciferase, luminescence, 4-6 h; cells express a hypersensitive GLP-1R form | Potency, µM (series often up to 45.6 µM), for the others: top-dose activation, actives largely listed as activators | actives 0.007% (n = 380,000) | AID 624172, 2012; also: % of control where 0% means no effect
Target sequence (P43220 whole entry, looked up): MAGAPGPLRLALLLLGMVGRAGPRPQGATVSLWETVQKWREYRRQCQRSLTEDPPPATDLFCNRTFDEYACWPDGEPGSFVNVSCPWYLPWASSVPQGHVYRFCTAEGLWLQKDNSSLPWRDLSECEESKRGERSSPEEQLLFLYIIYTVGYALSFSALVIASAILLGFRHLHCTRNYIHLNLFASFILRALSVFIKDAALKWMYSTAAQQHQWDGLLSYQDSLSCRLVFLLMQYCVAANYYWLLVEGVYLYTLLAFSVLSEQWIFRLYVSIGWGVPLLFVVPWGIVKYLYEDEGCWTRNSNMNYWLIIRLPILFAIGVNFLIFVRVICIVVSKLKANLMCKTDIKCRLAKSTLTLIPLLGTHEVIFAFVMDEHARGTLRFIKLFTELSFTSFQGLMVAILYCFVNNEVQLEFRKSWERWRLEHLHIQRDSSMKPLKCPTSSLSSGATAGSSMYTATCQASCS
GLP1R inv ag: qHTS of GLP-1 Receptor Inverse Agonists (Inhibition Mode); Glucagon-like peptide 1 receptor (Homo sapiens), P43220; HEK293 GLP-1R CRE-luciferase, luminescence, 24 h; GLP-1R form is constitutively active; Potency, µM (top dose mostly 38.3 µM), for the others: at the highest dose activity change, negative = inhibition, usual class: inhibitors; actives 1.6% (n = 410,000); also: % is scaled to controls: 0 for no effect and ±100 for the full control effect; nearly all actives have a fitted effect of over 55% in size
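Constitutively active GLP-1R drives a cAMP-responsive luciferase in stably transfected HEK293 cells; test compounds are added after overnight (12 h) attachment and left 24 hr, and signal loss in luminescence marks inhibition.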
ATXN2 expr inh: Primary qHTS for Inhibitors of ATXN expression. actives 0.72% (n = 360,000). Potency, µM (doses to about 57 µM), for inactives: at the top dose activity change, negative = inhibition, actives largely listed as inhibitors. AID 1745845, 2022. HEK-293 ATXN2-luciferase reporter, luminescence, 24 h; also: % is scaled to controls: 0 for no effect and ±100 for the full control effect; nearly all actives have a fitted effect of over 55% in size
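ATXN2-luciferase reporter cells (luciferase flanked by upstream and downstream ATXN2 gene portions) were treated 24 h at 37 °C with compounds at up to 57 uM. SteadyGlo luminescence gave expression; GF-AFC fluorescence gave viability.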
TGFb inhibitor: qHTS for Inhibitors of TGF-b | HepG2 CAGA-GFP TGF-b/SMAD3 reporter, GFP fluorescence, 18 h; TGF-beta stimulated, 500 pg/mL final | Potency, µM (highest dose often 46.1 µM), for inactives: at the highest dose activity, negative = inhibition, usual class: inhibitors | actives 1.2% (n = 410,000); also: % is scaled to controls: 0 for no effect and ±100 for the full control effect; nearly all actives have a fitted effect of over 65% in size
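Cell-based qHTS in HEPG2 carrying a CAGA-GFP Smad reporter; compounds added before 500 pg/mL final TGF-beta, 18 h incubation at 37 degrees C, GFP fluorescence quantified per cell by imaging cytometry.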
HepG2 tox: qHTS for Inhibitors of TGF-b: Cytotox Counterscreen | AID 588856, 2011 | HepG2 CAGA-GFP viability, ATP luminescence, 18 h | Potency, µM (top dose mostly 46.1 µM), without a hit: at the highest dose activity change, negative = cytotoxicity, hits mostly cytotoxic | actives 0.76% (n = 410,000)
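HepG2 CAGA-GFP cells (1000/well, DMEM with 1% FBS) received compound, then TGF-beta at 500 pg/mL final, and were incubated 18 hours at 37 degrees C. Viability was read by CellTiter-Glo luminescence. Media-only wells were set as complete cell-killing and DMSO as no toxicity.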
* = called active by the depositor; i = inactive; u = inconclusive; x = not tested or not shown; [ ] = another dose, or the depositor's remark. Most compounds without a hit are left out; they make up all but 3.7% or so of the library. Calls follow the shape of the dose curve; as a rule, active = well fitted curve in the direction sought with a large enough effect; inconclusive = small, poorly fitted or top-dose-only effect, or another doubt; inactive = no such curve, though single readings can be large; an effect the other way counts as inactive or inconclusive. Potency is read from the fitted curve at half-maximal effect.

SMILES | S2 tox | GLP1R ag | GLP1R inv ag | ATXN2 expr inh | TGFb inhibitor | HepG2 tox
Cc1cc(C)c(OCC(=O)N(Cc2ccco2)Cc2ccco2)c(C)c1 | x | x | u | x | u | -65%
Cc1nc(C)c(CC(=O)N2CCOc3ccc(CN4CCN(c5ccccn5)CC4)cc3C2)s1 | i | x | x | x | x | x
O=C(O)CNC(=O)c1ccccc1I | i | 4% | x | 5% | x | x
CCN(CC)c1ccc(/C=N/NC(=O)c2ccoc2C)c(O)c1 | i | -3% | 3.5µM* | -23% | u | -59%
Cc1nc(C)c(-c2ccc(SCC(=O)Nc3ccc(Cl)c(Cl)c3)nn2)s1 | x | x | 16% | x | 0% | -24%
Cc1ccc(Cl)cc1N1CCN(C(=O)c2cc(S(=O)(=O)N3CCC(C)CC3)cn2C)CC1 | i | -4% | -6% | 3% | 7.1µM* | -19%
Cc1cccc(C#CC2=CC(=O)CC(C)(C)C2)c1 | u | 7% | -14% | 17% | 3% | -25%
Fc1ccccc1N1CCN(c2nnc(C(F)(F)F)c3nnn(Cc4ccccc4)c23)CC1 | x | x | 2% | x | -15% | -8%
CC1(C(=O)Nc2ccc3c(c2)OCO3)CCN1C(=O)Cc1cc(F)ccc1F (stereo not drawn) | i | 5% | 6% | -3% | 1% | -10%
CN1CCN(C(=S)c2cn(Cc3cccc(F)c3)c3ccccc23)CC1 | i | 10% | u | x | -2% | -29%
COc1ccc(-n2c(=S)[nH]c3cc(C(=O)Nc4ccc(C)c(F)c4)ccc3c2=O)c(OC)c1 | i | -2% | 7.1µM* | -26% | -19% | -8%
COc1ccc(C)cc1NC(=O)CSc1nc(=O)n(Cc2ccccn2)c2c1CCC2 | i | x | 2% | -16% | 8.9µM* | -32%
O=C(Cc1ccc(S(=O)(=O)N2CCCCC2)cc1)NCc1ccc(Cl)cc1 | i | 22% | 7.1µM* | u | -14% | -6%
COc1ccccc1NS(=O)(=O)c1cc(C(=O)NCC(c2ccco2)N2CCCCC2)ccc1C (stereo not drawn) | i | 10% | 10µM* | -15% | 2% | -56%
Cc1cc(-c2nc(C)c(-c3nnc(SCC(=O)Nc4cc(Cl)cc(Cl)c4)n3C)s2)no1 | i | 12% | -19% | -13% | 7% | -167%
O=C(NC1CCCCC1)[C@@H]1CC=C[C@@H]2CCN(Cc3ccc(Cl)c(Cl)c3)C(=O)[C@@H]21 | x | x | x | x | 15% | 7%
CCS(=O)(=O)c1ncc(Cl)c(C(=O)NCc2ccccc2)n1 | x | x | -11% | x | x | -108%
CC(C)C[C@H](NC(=O)c1[nH]cnc1C(=O)N[C@@H](C)C(=O)OC(C)(C)C)C(=O)OC(C)(C)C | x | 5% | u | -70% | u | 11µM*
Cc1ccc(-n2nc3c(=O)n(C(C)C(=O)NCCCc4ccccc4)nc(C)c3c2C)cc1 (stereo not drawn) | u | 0% | 5µM* | u | u | -25%
O=S(=O)(NCC(c1cccs1)S(=O)(=O)c1ccccc1)c1ccc(F)c(C(F)(F)F)c1 (stereo not drawn) | x | x | u | x | u | -33%
COc1cc(/C=N/NC(N)=S)ccc1OCc1ccc(C)cc1 | i | 19% | u | x | 18µM* | -7%
CCOC(=O)C1=CN(Cc2cccc(F)c2)S(=O)(=O)NC1c1ccc2ccccc2c1 (stereo not drawn) | i | -3% | 13µM* | -15% | 13µM* | -11%
COc1ccc2c(c1)C(=O)N1[C@H]3c4cc(OC)ccc4OC[C@@H]3[C@H](c3ccccc3)[C@]1(C)C(=O)N2 | i | -1% | u | -4% | u | 2%
Cc1cccc(Cn2cc(S(=O)(=O)c3ccccc3)c(=O)c3cc(F)c(N4CCOCC4)cc32)c1 | x | x | -3% | x | -23% | -32%
COc1ccc2cc3cc(C(=O)NCc4ccc5c(c4)OCO5)oc3nc2c1 | u | -2% | 47% | 1% | 3% | 1%
SMILES | S2 tox | GLP1R ag | GLP1R inv ag | ATXN2 expr inh | TGFb inhibitor | HepG2 tox
CC1CCCCN1CCCNC(=O)c1ccc2c(c1)sc1nc(-c3ccc(F)cc3)cn12 (stereo not drawn) | 32µM* | x | u | 14µM* | u | 13µM*
CCC(Sc1nc2ccc(C)cc2[nH]1)C(=O)O (stereo not drawn) | u | 0% | 0% | 11% | -1% | -3%
CCOc1ccc(CC(=O)NCC(c2cccs2)S(=O)(=O)c2ccc(F)c(C)c2)cc1 (stereo not drawn) | x | x | 1% | x | 9% | -4%
O=C(c1ccc(COc2ccc(Cl)cc2)o1)N1N=C(C(F)F)CC1(O)C(F)F (stereo not drawn) | i | 11% | u | -13% | 22µM* | -85%
CCOC(=O)c1c(NC(C)=O)c2c3c(sc2n1Cc1nc(-c2ccccc2Cl)oc1C)CCCC3 | x | x | 11% | x | x | -7%
CCC(C(=O)N1CCN(c2ccc(OC)cc2)CC1)n1nc(C)n2c(cc3occc32)c1=O (stereo not drawn) | u | x | u | -33% | 10µM* | -20%
CCCCCn1c(NCc2ccccc2OC)nc2ccccc21 | u | x | u | u | 16µM* | -43%
CC1(C(=O)NCCc2ccccc2)Cc2c(-c3ccc4c(c3)OCO4)ccnc2O1 (stereo not drawn) | i | 0% | u | -24% | 3% | -24%
O=C(Nc1cccc(Cl)c1)C1CCCN(c2ncnc3c2nc2n3CCCCC2)C1 (stereo not drawn) | u | x | 46% | u | u | -65%
N#CC1=C(N)C2=CCCC[C@H]2[C@H](c2ccccc2)C1(C#N)C#N | i | -38% | 4.5µM* | -18% | u | -38%
C#Cc1cccc(Nc2nc(NCc3ccccc3OC)nc3ccsc23)c1 | 20µM* | -6% | u | 20µM* | 11µM* | -54%
C=CCN1C(c2ccc(Br)cc2)=CS/C1=C(\C#N)c1nnc(N2CCOCC2)n1-c1ccccc1 | i | 2% | 7.1µM* | -16% | -10% | -18%
O=C(Nc1ccncc1)C1CCCN(S(=O)(=O)c2cccc3cccnc23)C1 (stereo not drawn) | u | 8% | 1.8µM* | u | -16% | -3%
O=C(CS(=O)(=O)c1cccc2nsnc12)Nc1ccc(F)cc1F | x | x | 12% | x | -12% | -21%
CCOC(=O)c1sc(NC(=O)c2cc(-c3ccc(C)cc3)nc3ccccc23)c(C#N)c1C | i | -2% | 18% | 9% | u | -12%
